Source: PubChem BioAssay (Tox21)
Inconclusive results are not listed. A call without a number means that no potency is given here. A number with no mark means an inactive call. Activity calls are given as the source filed them. Unless noted, calls come from the whole dose curve; as a rule, active = well fitted curve in the direction sought with a large enough effect in the repeat runs; inconclusive = weak or mixed curves; inactive = no such curve, though single readings can be large; an effect the other way counts as inactive or inconclusive.

Experiments:
[1] = qHTS assay to identify small molecule antagonists of the vitamin D receptor (VDR) signaling pathway - cell viability counter screen (AID 743225); note: nearly all actives have a fitted effect of over 50% in size
In short: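 Cytotoxicity toward the VDR-bla HEK 293T line was scored by ATP-based CellTiter-Glo luminescence, read in the wells already used for the beta-lactamase readout after 16 h compound treatment under 3 nM 1-alpha,25-dihydroxyvitamin D3 stimulation.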

[2] = qHTS assay to identify small molecule agonists of the NFkB signaling pathway (AID 1159509; active = well fitted curve in the direction sought with a large enough effect in the signal ratio in the repeat runs, not every such curve was filed as active; the % refers to the signal ratio; note: series mostly up to about 61 µM)
In short: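 Agonist activity was read as beta-lactamase-driven FRET change (460 and 530 nm emission, 405 nm excitation) following 1.5 hr substrate loading at room temperature. Beforehand, ME-180 NFkB-bla reporter cells were treated with compounds for 5 hr at 37 C.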

[3] = qHTS assay to identify small molecule agonists of the NFkB signaling pathway - cell viability counter screen (AID 1159515; calls by dose curve; note: series mostly up to about 61 µM; nearly all actives have a fitted effect of over 55% in size)
In short: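 ME-180 NFkB-bla cells, 2,000/well; overnight attach; compound 5 hr, 37 C/5% CO2; LiveBLAzer substrate 1.5 hr RT; then CellTiter-Glo in same wells, 30 min RT, luminescence read.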

[4] = qHTS assay to identify small molecule agonists of the endoplasmic reticulum stress response signaling pathway - cell viability counter screen (AID 1159517; calls by dose curve;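 note: HeLa cells carrying an ER stress response element beta-lactamase reporter; series mostly up to about 61 µM; nearly all actives have a fitted effect of over 50% in size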)
In short: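 ESRE-bla HeLa cells (1,500/well) were plated overnight at 37 C and exposed to compounds for 5 hr. After the 2 hr beta-lactamase substrate read, CellTiter-Glo went into the same wells, and luminescence was read after 30 min at room temperature.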

[5] = qHTS assay to identify small molecule antagonists of the retinoid-related orphan receptor gamma (ROR-gamma) signaling pathway - cell viability counter screen (AID 1159520); note: nearly all actives have a fitted effect of over 50% in size
In short: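 Cytotoxicity was read from cellular ATP (CellTiter-Glo luminescence) after 16 hr at 37 C with 1 uM doxycycline induction. The inducer was added 2 hr after compound transfer to Tet-on ROR gamma CHO cells.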

[6] = target: Nuclear receptor ROR-gamma (Homo sapiens) (UniProt P51449); assay: qHTS assay to identify small molecule antagonists of the retinoid-related orphan receptor gamma (ROR-gamma) signaling pathway (AID 1159521;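 note: CHO cells with doxycycline inducible ROR-gamma driving an RORE luciferase reporter; top concentration of the series differs between compounds; nearly all actives have a fitted effect of over 50% in size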)
In short: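 Readout: ONE-Glo luciferase luminescence, 30 min at room temperature. System: Tet-on RORγ CHO, RORE-LUC. Sequence: compound 2 h, doxycycline 1 uM final, 16 h at 37 C.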

[7] = qHTS assay to identify small molecule antagonists of the retinoid acid receptor (RAR) signaling pathway - cell viability counter screen (AID 1159551); note: nearly all actives have a fitted effect of over 35% in size
In short: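 C3RL4 RARE-luciferase line; cpds + retinol 1 uM final, 6 h, 37 C/5% CO2; CellTiter-Glo ATP luminescence, 30 min RT.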

[8] = qHTS assay to identify small molecule agonists of the retinoic acid receptor (RAR) signaling pathway (AID 1159553)
In short: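 RARE-luc C3RL4 cells; overnight attachment 37 C/5% CO2; compound (DMSO) 6 hr; luciferase reagent, 30 min RT; luminescence read-out.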

[9] = qHTS assay to identify small molecule agonists of the AP-1 signaling pathway - cell viability counter screen (AID 1159525; calls by dose curve; note: nearly all actives have a fitted effect of over 55% in size)
In short: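 Intracellular ATP by Cell Titer Glo luminescence (30 min, RT) in the same ME-180 AP-1-bla wells after the 5 h compound exposure at 37 °C. Normalised to tetra n-octyl ammonium bromide and DMSO controls.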

[10] = qHTS assay to identify small molecule agonists of the AP-1 signaling pathway (AID 1159526; calls by dose curve)
[11] = target: Retinoic acid receptor RXR-alpha (Homo sapiens) (UniProt P19793); assay: qHTS assay to identify small molecule agonists of the RXR signaling pathway (AID 1159527; calls by dose curve; note: nearly all actives have a fitted effect of over 35% in size)
In short: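 Reporter activation is measured as beta-lactamase activity via FRET substrate cleavage (emission 460/530 nm) in HEK 293T cells expressing an RXR-alpha-driven bla construct, following 16 hr compound exposure at 37 C.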

[12] = qHTS assay to identify small molecule antagonists of the retinoic acid receptor (RAR) signaling pathway (AID 1159552; note: nearly all actives have a fitted effect of over 50% in size)
In short: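 Overnight-plated C3RL4 reporter cells get compound, then retinol to 1 uM final; plates sit 6 hr at 37 C, 5% CO2. A luciferase reagent is added and light output recorded after 30 min at room temperature.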

[13] = qHTS assay to identify small molecule agonists of the RXR signaling pathway - cell viability counter screen (AID 1159529); note: nearly all actives have a fitted effect of over 50% in size; note: potency is the fitted concentration of half-maximal effect
In short: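 Tox21 10K compounds were tested for cytotoxicity against GeneBLAzer RXR-alpha HEK 293T cells grown in 2% charcoal-stripped FBS. Exposure lasted 16 hr at 37 C, 5% CO2; viability read by CellTiter-Glo luminescence.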

[14] = qHTS assay to identify small molecule antagonists of the estrogen related receptor (ERR) signaling pathway - cell viability counter screen (AID 1224818); note: series mostly up to about 46 µM
In short: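 Fluorescence from CellTiter-Fluor, read 30 min after reagent addition at 37 C, measured viability of ERR cells exposed to compounds for 17.5 h. Cells had settled 6 h before dosing.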

[15] = qHTS assay to identify small molecule antagonists of the estrogen related receptor (ERR) signaling pathway (AID 1224819)
In short: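 Luminescence readout (One-Glo, 30 min, RT) of ERR cell line after 18 h compound exposure at 37 C; cells seeded 2,000/well, pre-incubated 6 h, compounds pinned from DMSO stocks.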

[16] = qHTS assay to identify small molecule agonists of the estrogen related receptor (ERR) signaling pathway (AID 1224820)
In short: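 After 6 h plating (2,000 cells/well) and 18 h compound treatment at 37 C, ERR cells were lysed with One-Glo and luminescence read after 30 min at room temperature.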

[17] = system: estrogen-related receptor alpha (ERRalpha) with PGC-1alpha coactivator, human; assay: qHTS assay to identify small molecule antagonists of the estrogen related receptor signaling pathway with the pleiotropic PPARgamma coactivator (PGC) (AID 1224821; calls by dose curve)
In short: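 Luminescence from One-Glo luciferase reagent (30 min, room temperature) measured after 18 h compound treatment at 37 °C. Cells carry the PGC/ERR reporter and were seeded 6 h prior to dosing.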

[18] = qHTS assay to identify small molecule antagonists of the estrogen related receptor signaling pathway with the pleiotropic PPARgamma coactivator (PGC) cell viability counter screen (AID 1224822; note: series mostly up to about 46 µM)
In short: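 Fluorescence read-out of CellTiter-Fluor after 30 min at 37 C; PGC/ERR cells, 2,000 per well, had been exposed to DMSO-dissolved compounds for 17.5 h following a 6 h pre-incubation.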

[19] = qHTS assay to identify small molecule agonists of the estrogen related receptor signaling pathway with the pleiotropic PPARgamma coactivator (PGC) (AID 1224823)
In short: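 Luminescence from One-Glo reagent (30 min, room temperature) was read after 18 h compound treatment at 37 C of PGC/ERR cells plated 6 h beforehand; compounds delivered in DMSO by pin tool.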

[20] = qHTS assay to identify small molecule agonists of the endoplasmic reticulum stress response signaling pathway (AID 1159516; active = well fitted activation curve with a large enough effect in the signal ratio in the repeat runs, not every such curve was filed as active; the % refers to the signal ratio)
In short: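 HeLa ESRE-bla reporter line; cpd 5 h, 37 C/5% CO2; LiveBLAzer B/G FRET substrate 2 h RT; ex 405, em 460/530 nm.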

Chain of Retinoic acid receptor RXR-alpha (Homo sapiens) (P19793 whole entry, looked up): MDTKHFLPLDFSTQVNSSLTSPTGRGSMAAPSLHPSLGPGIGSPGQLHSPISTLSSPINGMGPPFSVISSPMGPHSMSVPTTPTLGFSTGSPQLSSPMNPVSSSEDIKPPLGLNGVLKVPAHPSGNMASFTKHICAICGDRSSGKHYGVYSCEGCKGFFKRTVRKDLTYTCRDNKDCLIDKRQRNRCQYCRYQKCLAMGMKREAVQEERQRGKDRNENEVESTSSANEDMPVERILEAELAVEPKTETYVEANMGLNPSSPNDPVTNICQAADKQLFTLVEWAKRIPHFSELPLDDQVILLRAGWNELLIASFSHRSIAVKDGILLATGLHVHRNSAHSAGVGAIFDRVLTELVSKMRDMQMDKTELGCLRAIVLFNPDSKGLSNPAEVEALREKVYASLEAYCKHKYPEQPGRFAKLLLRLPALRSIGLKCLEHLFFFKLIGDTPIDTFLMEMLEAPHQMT

Structure (SMILES)	Potency [1]	outcome [2]	outcome [3]	outcome [4]	Potency [5]	Potency [6]	outcome [7]	Potency [8]	outcome [9]	Potency [10]	Potency [11]	Potency [12]	Potency [13]	outcome [14]	outcome [15]	outcome [16]	outcome [17]	outcome [18]	outcome [19]	outcome [20]
CCCOc1ccc2c(c1)CC[C@@H]1[C@@H]2CC[C@]2(C)C(OC)CC[C@@H]12 (stereo not given in full)	inactive	inactive	inactive	inactive	inactive	inactive	inactive	inactive												
CC(C)S	inactive	inactive	inactive	inactive	inactive		inactive	inactive	inactive	inactive	inactive	inactive								
C[C@]12CCC(=O)C=C1CC[C@@H]1[C@@H]2CC[C@@]2(C)[C@H]1CC[C@]2(O)C(=O)CO	inactive	inactive	inactive	inactive	inactive		inactive	inactive	inactive			inactive	inactive	inactive	inactive	inactive	inactive	inactive	inactive	
CCN(CC)CCNC(=O)COc1ccc(Cl)cc1	inactive	inactive	inactive	inactive	inactive		inactive	inactive	inactive	inactive	inactive	inactive								
O=C1CCC(C2CCCCC2)CC1	inactive	inactive	inactive	inactive	inactive		inactive	inactive	inactive	inactive	inactive		inactive							
CC1=CC(=O)CC(C)(C)C1=O	inactive	inactive	inactive	inactive	inactive		inactive	inactive	inactive	inactive	inactive	inactive	inactive							
Cc1cc2c(s1)Nc1ccccc1N=C2N1CCN(C)CC1	inactive	inactive	inactive	inactive	inactive	inactive	inactive	inactive			inactive	inactive								
C=CCCCCCCCCO	inactive		inactive	inactive	inactive		inactive		inactive	inactive	inactive		inactive							inactive
ICCc1ccccc1	inactive	inactive	inactive	inactive	inactive		inactive		inactive											
C1CCOC1		inactive	inactive	inactive	inactive		inactive	inactive	inactive	inactive	inactive	inactive	inactive							
CCCCCCCCCCCCOCCOS(=O)(=O)O		inactive	inactive	inactive	inactive		inactive	inactive				inactive	19.5 µM (active)							
